Screens deposited in PubChem by National Center for Advancing Translational Sciences (NCATS).
Pf growth 48h: P. falciparum growth inhibition at 48 hours (one generation); 310,000 tested, 5.9% active; Potency, µM (top dose mostly 28.7 µM), actives largely listed as inhibitors; P. falciparum luciferase growth in erythrocytes, 48 h
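Erythrocytes infected with P. falciparum carrying an integrated firefly luciferase reporter (2% hematocrit, 0.1% parasitemia final) were exposed to compounds in RPMI 1640 with 0.5% Albumax at 37 C, 5% CO2. Growth inhibition was scored as reduced luminescence.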
SARS PLP yeast: SARS-CoV PLP inhibition in yeast; 330,000 tested, 0.19% active; Potency, µM (titrated, usually from 32.9 µM), hits mostly activators; S. cerevisiae expressing SARS-CoV PLpro, growth rescue; calls by dose curve; note: nearly all actives have a fitted effect of over 55% in size
Pf growth 96h: inhibits malaria parasite growth, 96 h; AID 504834; 320,000 tested, 6.9% active; Potency, µM (series often up to 28.7 µM), most hits filed as inhibitors; P. falciparum luciferase reporter growth, 96 h
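Readout is luminescence from an integrated firefly luciferase in P. falciparum. Red cells, 2% hematocrit and 0.05% parasitemia final, were cultured with compound through two parasite generations (96 hours) at 37 C, 5% CO2.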
Sm TGR block: blocks Schistosoma mansoni thioredoxin glutathione reductase; Potency, µM (series often up to 114 µM), actives largely listed as inhibitors; 360,000 tested, 3% active; Q962Y6; purified TGR, DTNB reduction, TNB absorbance 405 nm; AID 485364; note: nearly all actives have a fitted effect of over 60% in size
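Kinetic colorimetric format: TGR-catalysed, NADPH-driven DTNB reduction monitored via TNB absorbance. Enzyme dispensed at 20 nM; compound exposure 15 min at room temperature before reaction start.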
Numbers stand for hits; . = inactive; ? = inconclusive; / = not tested or not shown; [ ] = remark or other dose. Compounds with a hit are over-represented: about 12% of the library has one in this group of screens. Unless noted, calls come from the whole dose curve; as a rule, active = well fitted curve in the direction sought with a large enough effect; inconclusive = small, poorly fitted or top-dose-only effect, or another doubt; inactive = no such curve, though single readings can be large; an effect the other way counts as inactive or inconclusive.

SMILES	Pf growth 48h	SARS PLP yeast	Pf growth 96h	Sm TGR block
COc1ccc(/C=C/C(=O)Nc2cc(C(F)(F)F)ccc2Cl)cc1OC	?	.	.	.
Cc1cc(=O)[nH]c(SCC(=O)NC2CCCCC2)n1	?	.	.	.
O=C(c1ccco1)N1CCN(Cc2cc(=O)oc3cc(O)ccc23)CC1	.	.	?	44.7µM
COc1ccc(C(=O)C2CCN(C(=O)Nc3ccccc3C)CC2)cc1	.	.	?	.
CCOC(=O)c1cc2c(=O)n3ccccc3nc2n(Cc2ccco2)c1=NC(=O)c1ccccc1OC	?	.	?	5.6µM
Cc1ccc(OCc2cc(C(=O)N(C)Cc3cnn(-c4ccccc4C)c3)no2)cn1	.	.	?	.
Cc1nn(C)c2c1c(C(F)(F)F)cc(=O)n2CC(=O)N1CCCCC1	/	/	/	.
CN(C)/N=C/C=C1\CCC/C(=C\c2ccc(F)c(F)c2)C1=O	?	.	?	16µM
CCCNC(=O)C(C)n1nc(C)c2c(C)n(-c3ccccc3)nc2c1=O (centres undefined)	/	/	/	.
O=C(CCCCCN1C(=O)c2ccccc2C1=O)Nc1ccc(C(=O)O)cc1	.	.	.	.
Cc1ccc(-n2nc3c(=O)n(C(C)C(=O)NCCCc4ccccc4)nc(C)c3c2C)cc1 (centres undefined)	?	.	8.3µM	.
COC(=O)[C@H](Cc1ccccc1)N(C)S(=O)(=O)c1cccc(S(=O)(=O)N(C)[C@@H](Cc2ccccc2)C(=O)OC)c1	.	.	10µM	.
Nc1c2c(nc3sc4c(c13)CCCCC4)CCCC2	?	.	.	.
CCc1cc(Cn2nc(-c3ccccc3)cc2C(=O)NCc2ccccc2OC)on1	10µM	.	?	.
COC(=O)c1[nH]c2ccc(C)cc2c1NC(=O)CN1CCN(c2ccc(F)cc2)CC1	?	.	?	.
CCOc1ccccc1C1CC(=O)Nc2c1c(=O)n(C)c1ncnn21 (centres undefined)	/	/	/	.
CCOC(=O)Cn1c(=O)oc2cc(S(=O)(=O)N3CCn4c3nc3ccccc34)ccc21	.	.	15µM	.
NC(=O)C[n+]1cccc(CNC(=O)c2ccc(OC(F)F)cc2)c1	.	.	.	.
O=C(c1ccco1)N1CCN(Cc2ccc(Cl)cc2)CC1	?	.	.	.
COc1ccc(SC[C@H](Cc2ccccc2)N2CCN(C)CCC2=O)cc1	13µM	.	10µM	.
O=C(N/N=C/c1cc([N+](=O)[O-])ccc1O)c1cccc(NC(=O)c2cccc(Cl)c2)c1	2.3µM	.	.	.
CC1CC(C)CN(C(=O)Cn2c(=O)oc3cc(S(=O)(=O)N4CCCC4)ccc32)C1 (centres undefined)	?	.	12µM	.
COc1cc(/C=C/C(=O)Nc2cc(C(F)(F)F)ccc2Cl)cc(OC)c1OC	10.4µM	.	2.62µM	.
CSc1nnc2n(-c3cccc(C)c3)c(=O)c3c4c(sc3n12)CCCC4	/	/	/	.
O=S(=O)(Nc1ccc(S(=O)(=O)N2CCCCC2)cc1)c1ccc(Br)s1	.	.	.	6.31µM
SMILES	Pf growth 48h	SARS PLP yeast	Pf growth 96h	Sm TGR block
N#Cc1ccc(C(=O)CN2CCN(c3ccccc3)CC2)cc1	?	.	.	7.08µM
CC(=O)c1ccc(N2CCN(CN3C(=O)CC4(CCCC4)C3=O)CC2)c(F)c1	?	.	.	?
Cc1nc2ccc(C(=O)N/N=C/c3cc([N+](=O)[O-])ccc3O)cc2[nH]1	.[5.75 µM]	.	.	.
O=C1CCN(CCc2ccccc2)CCN1[C@H](CSc1ccccc1)Cc1ccccc1	?	.	?	?
N#Cc1ccccc1OCC(=O)N(Cc1nnc(-c2ccccc2Cl)o1)C1CC1	?	.	?	.
CC(C)(C)c1ccc(C(=O)Nc2ccc(C(=O)N3CCCC3)cc2)cc1	?	?	.	.
Cc1ccc2[nH]c(C(=O)O)c(NC(=O)CN3CCN(c4cccc(C)c4C)CC3)c2c1	.	.	4.7µM	?
Cc1csc2c(SCC(=O)NNC(=O)C(Cl)Cl)ncnc12	3.3µM	.	?	?
O=C(NCC(c1ccco1)S(=O)(=O)c1ccc(Cl)cc1)c1ccc(C(F)(F)F)cc1 (centres undefined)	/	/	/	0.891µM
CCOc1ccc(CNCc2c(C(=O)O)n(Cc3ccccc3F)c3cc(OC)ccc23)cc1	/	/	/	.
CCn1c(=O)n(CC)c2cc(N3CCCC3)c(NC(=O)c3ccccc3)cc21	.	.	?	.
O=C(c1ccco1)N1CCN(Cc2cccc(F)c2)CC1	.	.	/	.
O=C(NCc1ccc(F)c(F)c1)C1CCC(=O)N(CC2CCCCC2)C1 (centres undefined)	.	.	13µM	.
Cc1ccc(S(=O)(=O)Nc2cc(C)cn(Cc3ccc(F)cc3)c2=O)cc1	0.21µM	.	?	?
CCCCCN(C(=O)CCC(=O)OCC(=O)Nc1cccc(CC)c1)c1c(N)n(CCCC)c(=O)[nH]c1=O	.	.	.	.
N#C/C(=C\c1cc(Br)c(O)c(Br)c1)c1nc2ccccc2c(=O)[nH]1	/	/	/	.
CCN(CCCNC(=O)CSc1cc(=O)n(CC)c2ccccc12)c1ccccc1	/	/	/	.
CC1CCCCN1Cc1nc2ccccc2c(=O)[nH]1 (centres undefined)	.	.	0.0185µM	.
CCc1nc(Nc2ccncc2)c2oc3ccccc3c2n1	13µM	.	/	.
CCOC(=O)C(Cc1ccc(NC(C)=O)cc1)N1C(=O)c2ccccc2C1=O (centres undefined)	.	.	.	.
Cc1sc2ncn(CC(=O)N3CCN(c4ccccc4F)CC3)c(=O)c2c1S(=O)(=O)N1CCN(c2ncccn2)CC1	/	/	/	.
Cc1cccc(N2CCN(C(=O)C3CCC(=O)N(C4CC4)C3)CC2)c1C (centres undefined)	.	5µM	.	.
CCc1ccccc1NC(=O)Cn1c(=O)oc2ccccc21	/	/	/	.
COc1ccc(NC(=S)N/C(=N/CS(=O)(=O)c2ccccc2)c2ccccc2)cc1	.	.	.	39.8µM
CCn1c(=O)n(CC)c2cc(N3CCCC3)c(NC(=O)c3ccccc3F)cc21	?	.	1.3µM	.
SMILES	Pf growth 48h	SARS PLP yeast	Pf growth 96h	Sm TGR block
O=C(CC(c1ccco1)S(=O)(=O)c1ccccc1)c1ccc(F)cc1 (centres undefined)	.	.	/	1.58µM
O=C(COc1ccc(Cl)cc1)NCC(c1ccco1)S(=O)(=O)c1ccc(F)cc1 (centres undefined)	/	/	/	25.1µM
O=C(NCCc1ccc(Cl)cc1)C(=O)NCC(c1ccco1)S(=O)(=O)c1ccc(Cl)cc1 (centres undefined)	/	/	/	3.98µM
CC(C)Oc1ccc(CNC(=O)Cn2c(=O)oc3ccccc32)cc1	/	.	?	.
O=C(NC(=S)NCCc1ccc(Cl)cc1)c1ccco1	.	.	.	?
Cc1nnsc1C(=O)N/N=C/c1ccc(OC(F)(F)F)cc1	?	.	.	.
O=C1/C(=C\c2cccnc2)CCc2ccccc21	.	.	.	.
COc1cccc(NC(=O)CCN2CCN(c3ccccc3)CC2)c1	/	/	/	.
COc1ccccc1C(=O)OCc1cc(=O)n2nc(C(C)C)sc2n1	/	/	/	.
